Test results reported in PubChem BioAssay (Tox21).
Results filed as inconclusive are left out. The source made the active and inactive calls. Calls come from the whole dose curve; as a rule, active = well fitted inhibition curve with a large enough effect in the signal ratio in the repeat runs (not every such curve was filed as active); inconclusive = weak or mixed curves, or effect the other way; inactive = no such curve, though single readings can be large or run the other way; the % refers to the signal ratio.

Biological target: Peroxisome proliferator-activated receptor delta (Homo sapiens) (UniProt Q03181)
Sequence (Q03181 whole entry, looked up): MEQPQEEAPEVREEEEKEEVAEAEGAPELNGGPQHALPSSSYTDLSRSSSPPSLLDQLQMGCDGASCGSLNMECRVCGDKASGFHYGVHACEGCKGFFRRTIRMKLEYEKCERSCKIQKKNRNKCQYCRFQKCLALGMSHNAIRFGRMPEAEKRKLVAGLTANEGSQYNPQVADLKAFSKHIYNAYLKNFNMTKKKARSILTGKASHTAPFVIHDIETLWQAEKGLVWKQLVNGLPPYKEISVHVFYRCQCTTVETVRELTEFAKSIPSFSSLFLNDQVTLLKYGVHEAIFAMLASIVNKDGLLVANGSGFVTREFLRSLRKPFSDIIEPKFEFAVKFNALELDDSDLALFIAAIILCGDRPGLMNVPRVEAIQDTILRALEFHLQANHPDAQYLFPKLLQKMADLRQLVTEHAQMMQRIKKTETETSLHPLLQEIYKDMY
Experiment: qHTS assay to identify small molecule antagonists of the peroxisome proliferator-activated receptor delta (PPARd) signaling pathway (AID 743215);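 note: cells stimulated with agonist L165041 at 300 nM final during compound exposure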
Conditions: HEK293H PPARd-UAS-bla, beta-lactamase FRET ratio, antagonist, 17 h; series mostly up to 62 µM; ratio activity, negative = inhibition: at the top concentration
Text: U.S. Tox21 Program National Center for Advancing Translational Sciences [NCATS] NIH Chemical Genomics Center [NCGC] U.S. Environmental Protection Agency [EPA] National Institutes of Environmental Health Sciences [NIEHS] National Toxicology Program [NTP] U.S. Food and Drug Administration [FDA] Tox21 Assay Overview: The peroxisome proliferator-activated receptors (PPARs) are lipid-activated transcription factors of the nuclear receptor superfamily with three distinct subtypes namely PPAR alpha, PPAR delta (PPARd) and PPAR gamma. All these subtypes heterodimerizes with Retinoid X receptor (RXR) and have different physiological functions. […] To identify the compounds that inhibit PPAR-delta signaling, GeneBLAzer PPAR delta UAS-bla HEK293H cell line (Invitrogen, Carlsbad, CA, USA) containing a beta-lactamase reporter gene under the control of an Upstream Activator Sequence (UAS) was used to screen the Tox21 compound library.
Tox21 Assay Protocol Summary: PPARd-bla cells were dispensed at 3000 cells/5uL/well in 1536-well black wall/clear bottom plates using a Multidrop Combi (Thermo Fisher Scientific, Waltham, MA) dispenser. After the assay plates were incubated at 37 C and 5% CO2 for 5 h, 23 nL of compounds dissolved in DMSO, positive controls or DMSO only was transferred to the assay plate by a Pintool station (Kalypsys, San Diego, CA), followed by addition of 1ul L165041 (300 nM, final concentration in the wells). The assay plates were incubated at 37 C for 17 h, and then 1 uL of LiveBLAzerTM B/G FRET substrate was added using a Bioraptr Flying Reagent Dispenser (FRD) workstation (Beckman Coulter, Indianapolis, IN, USA). The assay plates were incubated at room temperature for 2 h and fluorescence intensity was measured by an Envision plate reader (PerkinElmer, Shelton, CT).
% is set by controls: 0 for no effect and ±100 for the full control effect; potency is the fitted concentration of half-maximal effect.

Structure (SMILES) | ratio activity, negative = inhibition | Potency
Cc1c(F)c(N2CCNC(C)C2)cc2c1c(=O)c(C(=O)O)cn2C1CC1 (stereo not given) | 3.82% (inactive) | 
CCCCCCCC | 16.1% (inactive) | 
Cc1ccc(C(=O)O)cc1 | 3.04% [at 80.4 µM] (inactive) | 
O=C(O)Cc1ccccc1Nc1c(Cl)cccc1Cl | -6.48% (inactive) | 
C#C[C@]1(OC(C)=O)CC[C@H]2[C@@H]3CCC4=C/C(=N/O)CC[C@@H]4[C@H]3CC[C@@]21CC | 1.99% (inactive) | 
OC12N=C(c3ccccc3)SC1Cc1cc(Cl)ccc12 (stereo not given) | -0.281% (inactive) | 
CCCCCCCCCCC[C@@H](C[C@@H]1OC(=O)[C@H]1CCCCCC)OC(=O)[C@H](CC(C)C)NC=O | -6.05% (inactive) | 
O=[N+]([O-])c1cccc(C(F)(F)F)c1 | 11.1% [at 80.4 µM] (inactive) | 
CC(C)=CCNc1ncnc2c1ncn2[C@@H]1O[C@H](CO)[C@@H](O)[C@H]1O | -3.16% (inactive) | 
Cc1ccc(O)c(O)c1 | -16% (inactive) | 
O=[N+]([O-])c1ccc(O)cc1C(F)(F)F | 1.39% (inactive) | 
O=C(Oc1ccccc1)Oc1ccccc1 | 4.24% (inactive) | 
CC(C)(C)CC(C)(C)c1ccc(Nc2ccc(C(C)(C)CC(C)(C)C)cc2)cc1 | -4.33% [at 6.26 µM] (inactive) | 
O=S(=O)(O)c1ccc(N=Nc2c(O)ccc3ccccc23)cc1 | -21.5% (inactive) | 
CCCCCCC1CCCC(=O)O1 (stereo not given) | -19.3% (inactive) | 
C#C[C@]1(OC(C)=O)CC[C@H]2[C@@H]3CCC4=C[C@@H](OC(C)=O)CC[C@@H]4[C@H]3CC[C@@]21C | 4.1% (inactive) | 
O=C1OC2(c3ccc(O)cc3Oc3cc(O)ccc32)c2ccc(N=C=S)cc21 | -22.4% [at 80.4 µM] (inactive) | 
Clc1sc(Cl)c(Cl)c1Cl | 3.18% (inactive) | 
O=C(O)c1cc(N=Nc2ccc([N+](=O)[O-])cc2)ccc1O | -4.61% (inactive) | 
c1ccsc1 | 1.97% (inactive) | 

Structure (SMILES) | ratio activity, negative = inhibition | Potency
CN1CCCCC1CCN1c2ccccc2Sc2ccc(S(C)=O)cc21 (stereo not given) | 2.54% (inactive) | 
CC[N+](CC)(CC)CCOC(=O)C(C1CCCC1)C1CCCC1 | 9.4% (inactive) | 
CC(=O)OCC=C(C)C | -1.69% (inactive) | 
CCCCOC(=O)CC | -11% (inactive) | 
O=c1[nH]c2ccccc2n1CCCN1CCN(C(c2ccccc2)c2ccccc2)CC1 | -2.27% (inactive) | 
Cc1cc(C)c(/C=C2\C(=O)Nc3ccccc32)[nH]1 |  | 15 µM (active)
CCCCC(CC)COC(=O)CCCCC(=O)OCc1ccccc1 (stereo not given) | -2.49% (inactive) | 
C=C(C)c1cccc(C(=C)C)c1 | 2.92% (inactive) | 
CC(C)(C)NSc1nc2ccccc2s1 | -14.6% [at 80.4 µM] (inactive) | 
[Cl][Pt-2]([Cl])([Cl])[Cl] | -14.4% [at 80.4 µM] (inactive) | 
CCCC(=O)OCCc1ccccc1 | 2.3% (inactive) | 
O=C(/C=C/c1ccccc1)OC/C=C/c1ccccc1 | 5.48% (inactive) | 
CC(C)Cn1cnc2c(N)nc3ccccc3c21 | 6.65% [at 28.9 µM] (inactive) | 
CCCCC(CC)CN1CN(CC(CC)CCCC)CC(C)(N)C1 (stereo not given) | -18.8% (inactive) | 
CCc1cccc(CC)c1NC(=O)CN(CC(=O)O)CC(=O)O | 1.62% (inactive) | 
Cc1nc2n(c(=O)c1CCN1CCC(c3noc4cc(F)ccc34)CC1)CCCC2 | 14.2% (inactive) | 
ClCCl | 1.62% (inactive) | 
C=CC(C)(CCC=C(C)C)OC=O (stereo not given) | 11.6% (inactive) | 
CC1(C)CC(O)CC(C)(C)N1 | -0.446% [at 80.4 µM] (inactive) | 
CCC(CC)(CC(=O)Nc1cccc(/C=C/c2nc(C3CCC3)cs2)c1)C(=O)O | 14.6% (inactive) | 
